Counter-ions that a name gives are not always drawn.
Target: PARP1 L713F-nLuc biosensor (HCT116) (UniProt P09874)
Test: PARP1 L713F-nLuc/akaLuc ratio relative to DMSO control (biosensor stabilization) (fold change); higher = more PARP1 biosensor stabilization (target engagement / stabilizer), active = hit call of the paper
Conditions: 24 h;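 active = log2 fold change beyond 2 SD from the library mean after excluding viability outliers; inactive = within 2 SD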
[1] = stock concentration (mM; final µM = stock mM x 1): 10
[2] = stock concentration (mM; final µM = stock mM x 1): 2
[3] = stock concentration (mM; final µM = stock mM x 1): 9

Chain of PARP1 L713F-nLuc biosensor (HCT116) (P09874 whole entry L713F, looked up): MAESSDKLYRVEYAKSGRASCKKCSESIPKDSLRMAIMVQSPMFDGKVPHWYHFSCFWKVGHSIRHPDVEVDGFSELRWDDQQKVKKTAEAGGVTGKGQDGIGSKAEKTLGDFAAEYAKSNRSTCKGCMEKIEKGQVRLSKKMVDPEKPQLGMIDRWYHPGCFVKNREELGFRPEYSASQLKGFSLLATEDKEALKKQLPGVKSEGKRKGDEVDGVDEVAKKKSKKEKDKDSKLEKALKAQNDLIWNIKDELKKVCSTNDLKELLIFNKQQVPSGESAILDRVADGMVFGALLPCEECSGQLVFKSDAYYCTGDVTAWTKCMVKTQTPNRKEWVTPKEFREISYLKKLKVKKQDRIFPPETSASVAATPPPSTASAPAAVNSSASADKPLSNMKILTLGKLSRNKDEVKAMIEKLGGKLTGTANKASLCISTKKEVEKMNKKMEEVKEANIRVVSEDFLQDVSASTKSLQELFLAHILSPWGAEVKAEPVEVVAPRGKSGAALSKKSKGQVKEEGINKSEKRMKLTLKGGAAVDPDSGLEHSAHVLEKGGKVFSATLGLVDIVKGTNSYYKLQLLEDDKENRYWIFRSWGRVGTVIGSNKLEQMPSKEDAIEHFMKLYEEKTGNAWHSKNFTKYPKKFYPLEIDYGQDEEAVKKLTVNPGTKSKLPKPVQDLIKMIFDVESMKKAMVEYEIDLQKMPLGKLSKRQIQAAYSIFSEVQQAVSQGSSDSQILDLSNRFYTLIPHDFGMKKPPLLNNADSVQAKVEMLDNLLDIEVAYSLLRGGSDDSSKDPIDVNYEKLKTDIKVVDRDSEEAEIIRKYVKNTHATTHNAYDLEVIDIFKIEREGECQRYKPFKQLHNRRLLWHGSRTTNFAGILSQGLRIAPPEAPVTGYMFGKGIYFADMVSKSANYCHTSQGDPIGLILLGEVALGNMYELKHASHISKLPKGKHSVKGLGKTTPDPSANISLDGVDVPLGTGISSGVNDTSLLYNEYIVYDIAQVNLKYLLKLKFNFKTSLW

SMILES: Cc1cc(-c2ncc(CC(=O)Nc3ccc(-c4cnccn4)cn3)cc2C)ccn1
- PARP1 L713F-nLuc/akaLuc ratio [1]: 1.03 (inactive)

SMILES: CC[C@]1(O)C[C@H]2CN(CCc3c([nH]c4ccccc34)[C@@](C(=O)OC)(c3cc4c(cc3OC)N(C=O)[C@H]3[C@@](O)(C(=O)OC)[C@H](OC(C)=O)[C@]5(CC)C=CCN6CC[C@]43[C@@H]65)C2)C1 [Vincristine sulfate]
- PARP1 L713F-nLuc/akaLuc ratio [1]: 0.783 (inactive)

SMILES: Cc1ncc(F)c(Nc2n[nH]c3c2CN(C(=O)N2C[C@@H](C)N(CC4CCOCC4)C[C@@H]2C)C3(C)C)n1
- PARP1 L713F-nLuc/akaLuc ratio [1]: 1.25 (inactive)

SMILES: Cn1cnc2c(F)c(Nc3ccc(Br)cc3Cl)c(C(=O)NOCCO)cc21 [Selumetinib (AZD6244)]
- PARP1 L713F-nLuc/akaLuc ratio [1]: 0.465 (inactive)

SMILES: N#Cc1ccc(C(=O)N(Cc2cccs2)C2CC2)cc1
- PARP1 L713F-nLuc/akaLuc ratio [1]: 1.18 (inactive)

SMILES: Cn1cc(Nc2nccc(N3C[C@H]4CC[C@@H](C3)N4C(=O)[C@@H]3CC3(F)F)n2)cn1 [Brepocitinib (P-Tosylate)]
- PARP1 L713F-nLuc/akaLuc ratio [1]: 0.619 (inactive)

SMILES: O=c1cc(-c2ccc(O[C@@H]3O[C@H](CO)[C@@H](O)[C@H](O)[C@H]3O)cc2)oc2cc(O)c([C@@H]3O[C@H](CO)[C@@H](O)[C@H](O)[C@H]3O[C@@H]3OC[C@H](O)[C@H](O)[C@H]3O)c(O)c12 [Vaccarin]
- PARP1 L713F-nLuc/akaLuc ratio [1]: 0.723 (inactive)

SMILES: O=C(O)CCNC(=S)NCCCC[C@H](NS(=O)(=O)c1cccc(F)c1)C(=O)N[C@@H](Cc1c[nH]c2ccccc12)C(=O)NC1CCC1 [SIRT5 inhibitor 1]
- PARP1 L713F-nLuc/akaLuc ratio [1]: 0.907 (inactive)

SMILES: Nc1ccc(S(=O)(=O)NCCc2ccccc2)cc1
- PARP1 L713F-nLuc/akaLuc ratio [1]: 0.888 (inactive)

SMILES: CC1(C)Oc2cc(N3CCN(C(=O)OCc4ccccc4)CC3)c([N+](=O)[O-])cc2-c2c1cnn2-c1ccc(C(=O)O)cc1 [Lin28-let-7a antagonist 1]
- PARP1 L713F-nLuc/akaLuc ratio [1]: 0.959 (inactive)

SMILES: Cc1cc(-c2ccccc2)cc(C(=O)NNS(=O)(=O)c2ccccc2)c1F
- PARP1 L713F-nLuc/akaLuc ratio [1]: 0.665 (inactive)

SMILES: CCN(C(=O)c1cc(F)ccc1Oc1cncnc1N1CC2(CCN(C[C@H]3CC[C@H](NS(=O)(=O)CC)CC3)CC2)C1)C(C)C
- PARP1 L713F-nLuc/akaLuc ratio [1]: 0.797 (inactive)

SMILES: COc1ccc(S(=O)(=O)Nc2cc(-c3csc(C#N)c3)ccc2C)cc1
- PARP1 L713F-nLuc/akaLuc ratio [1]: 1.24 (inactive)

SMILES: CN1CCN(CCOc2cc(OC3CCOCC3)c3c(Nc4c(Cl)ccc5c4OCO5)ncnc3c2)CC1 [Saracatinib (AZD0530)]
- PARP1 L713F-nLuc/akaLuc ratio [1]: 0.92 (inactive)

SMILES: Nc1nc(Cl)nc2c1ncn2[C@H]1C[C@H](O)[C@@H](CO)O1 [Cladribine]
- PARP1 L713F-nLuc/akaLuc ratio [1]: 0.383 (inactive)

SMILES: NC(=O)c1cccc2cn(-c3ccc([C@@H]4CCCNC4)cc3)nc12 [Niraparib]
- PARP1 L713F-nLuc/akaLuc ratio [1]: 4.32 (active)

SMILES: CN(C)c1nc2c(Br)c(Br)c(Br)c(Br)c2n1CC(=O)O
- PARP1 L713F-nLuc/akaLuc ratio [1]: 1.02 (inactive)

SMILES: CN(C)c1ccc(-c2nc3ncc(Cl)c(N4CCN(CC(=O)Nc5nccs5)CC4)c3[nH]2)cc1
- PARP1 L713F-nLuc/akaLuc ratio [2]: 0.845 (inactive)

SMILES: COc1cc2c(N3CCN(C(=O)Nc4ccc(OC(C)C)cc4)CC3)ncnc2cc1OCCCN1CCCCC1 [Tandutinib (MLN518)]
- PARP1 L713F-nLuc/akaLuc ratio [2]: 1.73 (inactive)

SMILES: CCn1cc(C(=O)O)c(=O)c2cc(F)c(N3CCNCC3)nc21 [Enoxacin (hydrate)]
- PARP1 L713F-nLuc/akaLuc ratio [3]: 0.596 (inactive)

SMILES: N[C@@H]1[C@@H](O)[C@H](O[C@@H]2O[C@H](CO)[C@@H](O)[C@H](O)[C@H]2N)[C@@H](CO)O[C@H]1O [Chitosan oligosaccharide]
- PARP1 L713F-nLuc/akaLuc ratio [3]: 0.65 (inactive)
